In all, about 200,000 compounds went through this assay and about 25 (0.01%) were called active. About 23% were inconclusive and are not listed. For the sample, actives were picked, then their nearest neighbours and some compounds at random. A number with no mark means an inactive call. The call rests on the fitted dose curve; in most records, active means well fitted inhibition curve with a large enough effect in the signal ratio, with a control signal flat (not every such curve was filed as active); inconclusive means small, poorly fitted or top-dose-only effect, or effect the other way, or a change in a side signal; inactive means flat fitted curve, though single readings scatter; the % refers to the signal ratio.

The values that follow come from PubChem BioAssay AID1487 (National Center for Advancing Translational Sciences (NCATS), 2009).
On the % scale 0 is the no-effect control and ±100 the full control effect; potency means the concentration at half of the fitted maximal effect.

A short description of this assay: qHTS Assay for Modulators of Lamin A Splicing. The conditions noted are these: HeLa LMNA splicing GFP/RFP minigene ratio, 48 h; series mostly up to 46 µM; ratio change, negative = inhibition: at the top concentration. An excerpt:
NCGC Assay Overview: Hutchinson-Gilford Progeria Syndrome (HGPS) is a pediatric premature aging disease caused by a spontaneous mutation in the lamin A/C (LMNA) gene. The mutation activates a cryptic splice site in the LMNA pre-mRNA which results in production of a pre-lamin A protein that cannot be processed properly. The mutant protein accumulates in the nucleus and negatively affects numerous cellular functions. Correction of the splicing defect in HGPS patient cells using a targeted oligonucleotide (exo11) leads to reversal of the cellular disease phenotypes. To identify small molecule modulators of aberrant LMNA splicing, a homogenous assay was constructed in HeLa cells that used a GFP containing minigene to report on correction of aberrant splicing in lamin A and a RFP (DsRed2) to report on cell viability, uniformity and nonspecific effects on the assay signal. This assay was adapted to laser-scanning microplate cytometry (Acumen, TTP Labtech) where miniaturization of the assay to a 1,536-well plate format was possible. References: Bowen, W. P.; Wylie, P. G. Application of Laser-Scanning Fluorescence Microplate Cytometry in High Content Screening. Assay Drug Dev Technol 2006;4:209-221. Scaffidi P, Misteli T. Reversal of the cellular phenotype in the premature aging disease Hutchinson-Gilford progeria syndrome. Nat.
NCGC Assay Protocol Summary: Reagents/Controls: Stable clones expressing DsRed2 and lamin A-EGFP were generated by Cell and Molecular Technologies in S3 HeLa cells. HeLa cells were prepared for the assay when they were 70-90% confluent. The cells were counted and resuspended in Opti-MEM I (no phenol red; Gibco), 2% FBS, 1% penicillin/ streptomycin (Gibco) at concentration of 120 cells/uL concentration. The suspension was passed through a Falcon basket filter with pore size 40um (Beckton Dickson). Control titrations: column […] 1536-well plate contained a sixteen point titration (1:2 dilutions) in duplicate of ancitabine (Sigma: A8598) beginning at 40 uM final concentration. Column 2 contained a sixteen point titration (1:2 dilutions) of cycloheximide beginning at 1.4 mM final concentration. Column 3 contained ancitabine at 40 uM and column 4 contained was the vehicle control (0.5% DMSO final concentration). Assay Steps: 5 uL of HeLa cells were plated in Aurora LoBase black clear bottom (cyclic-olefin polymer) 1536-well plates at a final density of 600 cells/well. Controls and library compounds were added with a 1536-well pin array using the Kalypsys pin-tool. The plates were then incubated for 48 hrs in a cell-culture incubator (37 °C; 5% CO2, 98% humidity). Following incubation the plates were read on the Acumen Explorer using the 488 nm laser. Data was collected on objects between 10 and 100 um in size. Cell objects were defined by a 15 um width x 10 um depth filter. The ratio of the total object intensity in PMT1 (500-530 nm emission; GFP) over PMT3 (575-640 nm emission; RFP) was calculated for analysis. Keywords: NIH Roadmap, MLSCN, MLI, MLSMR, qHTS, NCGC, lamin A, Progeria, RNA splicing.
For the compound `CC(C)CNc1ncnc2c1nnn2C`, the “ratio change, negative = inhibition” value is 14%.

In the case of `CC(C)C(=O)Nc1ccc2oc(=O)ccc2c1`, the “ratio change, negative = inhibition” value was 7.65%. As to `Cc1cccc(NC(=O)c2ccc3nc(C(C)C)oc3c2)c1C`, the “ratio change, negative = inhibition” value was 1.86%.

Take `CC(=O)c1cccc(-n2nnnc2SCC(=O)NNC(=O)C2CCCCC2)c1`: the “ratio change, negative = inhibition” value was 7.45% [at 9.22 µM]. For `O=C(CN1CCSCC1)N/N=C/c1ccc(Cl)cc1`, the “ratio change, negative = inhibition” value is -10.4% [at 9.22 µM]. Turning to `CCOC(=O)c1c(-c2cccc(C)c2)csc1NC(=O)c1c(-c2ccccc2)noc1C`, the Potency was 0.631 µM (active).

As to `Cc1cccc(Cn2c(CN3CCC(C(=O)NCc4ccccc4Cl)CC3)cc3ccccc32)c1`, the “ratio change, negative = inhibition” value was 0.813%. On to `COc1ccc(CNC(=O)C2=Cc3cccc(OC)c3OC2)cc1OC`, for which the “ratio change, negative = inhibition” value was -0.906%. In the case of `Cc1ccc(COc2ccc(C(=O)NN)cc2)cc1`, the “ratio change, negative = inhibition” value was -2.54%.

For the compound `O=C(Oc1cccc(NC2=NS(=O)(=O)c3ccccc32)c1)c1ccncc1`, the “ratio change, negative = inhibition” value was -3.46%.

As for `COc1cccc(NC(=S)N(Cc2ccc(C)cc2)Cc2ccccn2)c1`, the “ratio change, negative = inhibition” value was -5.44%. As to `CCOc1cc(C(=O)Nc2nnc3n2CCS3)cc(OCC)c1OCC`, the “ratio change, negative = inhibition” value is -0.322%.

Consider `COC(=O)CSc1ncnc2c1cnn2-c1ccc(C)cc1C`, for which the “ratio change, negative = inhibition” value is 0.727%. The same measure, in the same setting: under `O=C(N/N=C\c1cc(Br)c(Br)o1)C1COc2ccccc2O1` (stereo unspecified) stands -2.64%; under `O=C(CCC(=O)N1CCCC1)Nc1ccc([N+](=O)[O-])cc1`, 3.87%; under `O=C(CSc1nnc2ccc(-c3ccncc3)nn12)N1CCCCC1`, 22.1%. The same measure, in the same setting: the figure for `OCC1(CCOc2ccccc2)CCN(Cc2cn[nH]c2-c2ccccc2)CC1` is 19.2%; for `Cc1csc(CN(C)C(=O)CC2C(=O)NCCN2CC(C)(C)C)n1` (stereo unspecified) it is 12.3%; for `O=C1CCC/C(=N\NC(=O)NC2CCCCC2)C1` it is -17.2%. The same measure, in the same setting: the figure for `Cc1ccc(-n2nc(C)c3c(C)cc(=O)n(CC(=O)Nc4ccc(C(C)C)cc4)c32)cc1` is -0.422%; for `Cc1cc(C)cc(OCC(=O)O/N=C(\N)Cc2ccc([N+](=O)[O-])cc2)c1` it is -7.35%. For the compound `COc1ccc(C(=O)OCC(=O)NCC2CCCO2)cc1[N+](=O)[O-]` (stereo unspecified), the “ratio change, negative = inhibition” value was -12.3%.

Consider `O=C(COc1ccc(-c2ccccc2)cc1)NN=C1CCCC1`, for which the “ratio change, negative = inhibition” value was -19.6%. On to `Cc1ccc(C2CC(c3cccc(NS(C)(=O)=O)c3)=NN2S(C)(=O)=O)cc1` (stereo unspecified), for which the ratio change, negative = inhibition was -2.59% [at 9.22 µM]. On the same count and under the same terms, under `COc1ccc(Br)cc1/C=N/Nc1ccc(Cl)c(C(=O)O)c1` stands -12.6%; under `O=C(Nc1nnc(S(=O)(=O)N2CCOCC2)s1)c1cccc(Br)c1`, 13.8%; under `Cc1c(Cl)cccc1NC(=S)N(Cc1ccccc1)Cc1cccnc1`, -24.9%.

`Cc1ccccc1NC(=O)NC1(C(=O)N2CCCC2)CCCCC1`: the “ratio change, negative = inhibition” value was 5.21%. As for `O=C(CCSCc1cccc(F)c1)NCc1ccccc1`, the “ratio change, negative = inhibition” value was 30.8%.

Regarding `Cc1ccccc1Nc1nc(N)nc(CSc2nnc3ccccn23)n1`, the “ratio change, negative = inhibition” value is 5.76%.

Turning to `O=C(CNC(=O)c1cc(=O)[nH]c2ccccc12)Nc1ccc(F)c(F)c1`, the “ratio change, negative = inhibition” value is 3.5% [at 9.22 µM].

Regarding `CC(=O)NC(Cc1ccc(F)c(F)c1)C(=O)NC1CCN(c2nnnn2-c2ccccc2)CC1` (stereo unspecified), the “ratio change, negative = inhibition” value was 7.55%.

Take `CC(C)(C)n1nnnc1C(c1ccc2ncccc2c1)N1CCSCC1` (stereo unspecified): the Potency is 6.31 µM (active). For `COC(=O)c1c(NC(=O)CCCC(=O)O)sc2c1CCCCC2`, the “ratio change, negative = inhibition” value was -7.02%. With `O=C(Cc1ccc(Cl)cc1)NCc1nc(-c2ccccc2)no1`, the “ratio change, negative = inhibition” value is 13.3%.

As to `COc1ccc(C(C)=O)cc1CSc1nc2nc(C)cc(C)n2n1`, the “ratio change, negative = inhibition” value is 11.6%. On the same count and under the same terms, the figure for `COc1cc(NS(=O)(=O)c2ccc3c(c2)OCC(C(=O)N2CCCC2)O3)cc(OC)c1` (stereo unspecified) is -0.229%. `CCCN(CCC)CCCNC(=O)CNC(=O)c1nn(-c2ccc(OC)cc2)c(=O)c2ccccc12`: the “ratio change, negative = inhibition” value is -3.09%.

For `O=[N+]([O-])c1cc([N+](=O)[O-])c2cccnc2c1O`, the “ratio change, negative = inhibition” value is 1.6%. With `COc1cccc(NC(=O)CS(=O)(=O)c2cn(CC(=O)N3CCOCC3)c3ccccc23)c1`, the “ratio change, negative = inhibition” value is 10.8% [at 9.22 µM]. Regarding `O=C(Nc1nnc(-c2ccco2)o1)c1ccc(S(=O)(=O)N2CCOCC2)cc1`, the ratio change, negative = inhibition is 16.1% [at 9.22 µM].

Take `CCOc1ccccc1/C=N/NC(=O)CNC(=O)COc1ccccc1`: the “ratio change, negative = inhibition” value was 19.6%. Take `Cc1ccc(NC(=O)CNCc2ccccn2)cc1S(=O)(=O)N(C)C`: the “ratio change, negative = inhibition” value is -1.55%. Regarding `Cc1ccc(SCC(=O)Nc2ccc3oc(-c4ccccc4F)nc3c2)cc1`, the “ratio change, negative = inhibition” value is 28.4%. On to `CC(=O)c1sc(NC(=O)C2=NN(c3ccccc3)C(=O)CC2)nc1C`, for which the “ratio change, negative = inhibition” value is -12.7%. For the compound `CC(=O)NCC(=O)N1CCCC(C(=O)c2ccc3c4c(cccc24)CC3)C1` (stereo unspecified), the “ratio change, negative = inhibition” value is 9.21%.

As to `COc1ccc(NC(=O)c2ccccc2CC[N+](=O)[O-])cc1`, the “ratio change, negative = inhibition” value was -5.14%. On the same count and under the same terms, the figure for `CN(Cc1ccccn1)Cc1nc(-c2ccc(Cl)cc2)no1` is -1.16%; for `CN(C)S(=O)(=O)c1ccc(NC(=O)COC(=O)Cn2[nH]c(=O)c3ccccc3c2=O)cc1` it is 5.82%; for `CCOC(=O)c1cnc2[nH]c3ccccc3n2c1=O` it is 4.43%. As to `COCC(C)NCc1cc(Br)ccc1OC` (stereo unspecified), the “ratio change, negative = inhibition” value was 3.32%. With `Cc1ccsc1C1C(C#N)=C(N)OC2=C1C(=O)CC(C)(C)C2` (stereo unspecified), the ratio change, negative = inhibition was 3.22% [at 9.22 µM]. Turning to `COc1ccc(NC(=O)CSc2nnc(-c3ccccc3F)n2C2CC2)cc1S(N)(=O)=O`, the “ratio change, negative = inhibition” value was -17.5%. On to `O=C(Nc1ccc2nc(SCC(=O)N3CCc4ccccc43)sc2c1)c1ccccc1F`, for which the “ratio change, negative = inhibition” value is 3.72%. For `C=CCn1c(CNC(=O)c2ccco2)nnc1SCC(=O)c1ccc(OC)cc1`, the “ratio change, negative = inhibition” value was 17.7%. Turning to `COc1ccc(Sc2nc(-c3ccccc3)ncc2OC)cc1`, the “ratio change, negative = inhibition” value is 15.7%. Regarding `CNc1nc2c(C)cccn2c(=O)c1C=Nc1ccc(OC)cc1`, the “ratio change, negative = inhibition” value was -17.3%.

As for `Cc1ccccc1OCCSc1nc2ccc(NC(=O)c3ccco3)cc2s1`, the “ratio change, negative = inhibition” value was -7.54%. For `Cc1ccc(NC(=O)Cn2c(=O)n(CCC(=O)NC3CCN(Cc4ccccc4)CC3)c(=O)c3ccccc32)cc1`, the “ratio change, negative = inhibition” value is 9.28%.

For the compound `Cc1nccn1CCCNC(=O)CC1C(=O)NCCN1Cc1ccc(Cl)c(F)c1` (stereo unspecified), the “ratio change, negative = inhibition” value is -1.13%. As to `COc1cccc(CNC(=O)C2CCN(S(=O)(=O)c3ccc4c(ccn4C)c3)CC2)c1`, the “ratio change, negative = inhibition” value was -12.3%. Same read-out and setting: the figure for `COc1cc(OC)cc(C(=O)NCCc2csc3nc(-c4ccccc4F)nn23)c1` is -12.9%; for `CC1CCCCN1CCCNC(=O)Cn1ncc2c([nH]c3ccccc32)c1=O` (stereo unspecified) it is 14.4%.

Take `COC(=O)CCC(=O)N1CCCC(CO)(Cc2ccccc2)C1` (stereo unspecified): the “ratio change, negative = inhibition” value is -12.6%. Regarding `CC(C)CCNC(=O)CSc1nc2ccccc2nc1Cc1ccc(Cl)cc1`, the “ratio change, negative = inhibition” value is -3.3%. As to `Cn1c(N)c(C(=O)COC(=O)c2ccccc2NCc2ccco2)c(=O)n(C)c1=O`, the “ratio change, negative = inhibition” value was 9.32%.
